TDP-43 yeast inh – qHTS of TDP-43 Inhibitors; 1.8% of 410,000 active; Potency, µM (highest dose often 46.1 µM), for inactives: at the top dose growth rescue (activation), hits mostly activators; TDP-43 expressing yeast growth rescue, BacTiter-Glo, 24 h; note: % of control where 0% means no effect; nearly all actives have a fitted effect of over 50% in size
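Yeast expressing TDP-43 (pregrown in raffinose, seeded at OD600=0.02 in galactose medium) exposed to compounds 24 hr at 30 deg C. Growth read by BacTiter-Glo luminescence; rescue of toxicity appears as increased signal.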
FUS suppressor – qHTS for Suppressors of FUS Proteinopathy: Primary screen using FUS-linked yeast assay; S. cerevisiae FUS-expressing, growth rescue, OD600, 24 h; Potency, µM (doses to about 76.6 µM), actives largely listed as activators; 0.24% of 390,000 active; AID 1347120, 2019;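 note: plate controls were DMSO vehicle for no effect and reference control for full effect; nearly all actives have a fitted effect of over 55% in size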
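Galactose (2%) drives FUS expression in yeast precultured in raffinose; seeding density OD 0.005. Test compounds incubated 24hr at 30C and 99% humidity before absorbance at 600 nm was measured.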
aSyn rescue – qHTS of alpha-syn Inhibitors; Yeast expressing alpha-synuclein, growth rescue, BacTiter-Glo, 24 h; 0.14% of 370,000 active; AID 652106, 2013; Potency, µM (top dose mostly 46.1 µM), for the others: at the top dose growth rescue (activation), most hits filed as activators; note: % of control where 0% means no effect; nearly all actives have a fitted effect of over 65% in size
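Readout is rescue of growth in alpha-synuclein-expressing yeast, so inhibitors of toxicity appear as activators. Growth after 24 hr at 30 deg C in galactose medium is quantified by luminescence.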
Abeta yeast res – qHTS for compounds that reverse cellular toxicity of Amyloid beta (A-beta) peptide in yeast: Primary Screen; 0.063% of 410,000 active; Potency, µM (series often up to 46.1 µM), hits mostly activators; yeast expressing A-beta42, growth rescue, OD600, 48 h; response scale: 0% DMSO, 100% iron-clioquinol control; note: nearly all actives have a fitted effect of over 55% in size
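Yeast growth medium received pinned compounds, then yeast cells expressing toxic A-beta were added; plates incubated at 30 C for 48 hr. Growth read as absorbance at 600 nm, normalized to DMSO and equimolar FeCl3 plus clioquinol controls.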
Mito fusion act – qHTS Assay for Small Molecule Inhibitors of Mitochondrial Division or Activators of Mitochondrial Fusion; S. cerevisiae fusion-defective mutant growth rescue, CellTiterGlo 48 h; Potency, µM (highest dose often 46.1 µM), without a hit: at the highest dose growth rescue (activation), most hits filed as activators; 0.23% of 320,000 active; AID 485298, 2010; note: % of control where 0% means no effect; nearly all actives have a fitted effect of over 45% in size
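S. cerevisiae fusion-defective temperature-sensitive mutants (e.g. fzo1-1, mgm1-5) grown 48 h at 37C in YPEG (ethanol/glycerol non-fermentable) medium with 23 nl compound per well; growth rescue read as CellTiterGlo luminescence.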
The depositor's hits bear a star; i = inactive; ? = inconclusive; . = not tested or not shown; ! = repeats disagree; [ ] = dose if it differs, or a comment. This is a sample that favours compounds with a hit; in the whole collection about 2.2% have one here. Calls come from the whole dose curve; as a rule, active = well fitted curve in the direction sought with a large enough effect; inconclusive = small, poorly fitted or top-dose-only effect, or another doubt; inactive = no such curve, though single readings can be large; an effect the other way counts as inactive or inconclusive. Potency is the fitted concentration of half-maximal effect.

SMILES	TDP-43 yeast inh	FUS suppressor	aSyn rescue	Abeta yeast res	Mito fusion act
O=C(COc1ccccc1C(=O)Nc1ccccc1)NCCCCc1ccccc1	.	.	-6%	.	.
CC(=O)COc1cc2c(-c3cc4ccccc4o3)cc(=O)oc2cc1C	0%	i	0%	i	13%
Cc1ccc(CSc2ccc3nnc(-c4ccccn4)n3n2)cc1	20µM*	i	-1%	i	-5%
CCOc1cc(-c2nc(-c3ccccc3)c(-c3cc([N+](=O)[O-])ccc3C)[nH]2)ccc1O	11%	?	-13%	i	14µM*
O=C(COC(=O)C(CO)NS(=O)(=O)c1ccc(Br)cc1)Nc1ccc2c(c1)OCCO2 (stereo not given)	3%	i	7%	i	.
COc1ccc(Cl)cc1NC(=O)C1CCCN(c2ncnc3c2nc2n3CCCCC2)C1 (stereo not given)	14µM*	i	5%	i	-1%
Cc1c(Cl)ccc2sc(N3CCN(C(=O)C(C)C)CC3)nc12	22µM*	i	.	i	.
O=C(/C=C/c1cn(-c2ccccc2)nc1-c1cccnc1)N1CCCCC1	?	i	4%	i	16%
COc1ccc(/C=N\NC(=O)c2ccccc2F)cc1COc1ccc(F)cc1F	?	i	4%	i	-3%
Cc1oc(-c2ccccc2Cl)nc1CSCC(=O)N1CCCC1	13µM*	i	-1%	i	-4%
COc1ccc(-c2csc(Nc3ccccn3)n2)cc1OC	13µM*	i	-3%	i	-4%
O=C(NC1CCCCC1)N(c1ccccc1)c1nnc(-c2cccc([N+](=O)[O-])c2)s1	?	i	-2%	i	.
Nc1ccc2c(c1)[nH]c(=O)c1cc(N)ccc12	13%	i	-3%	i	.
CCCc1nnc(NC(=O)c2nc(S(=O)(=O)Cc3ccc(C)cc3)ncc2Cl)s1	11µM*	i	17%	i	-16%
COc1ccc(C)cc1S(=O)(=O)N1CCCC(C(=O)NC2CC2)C1 (stereo not given)	-4%	.	1%	i	1%
Cc1ccc(NC(=O)CCn2nc(C)cc2C)cc1	5%	i	0%	i	-1%
C=CCOc1ccc(/C=C/C(=O)OCC(=O)N2CCN(C(C)=O)CC2)cc1	-13%	i	0%	i	.
COCCNC(=O)/C(C#N)=C/c1ccccc1Br	22µM*	i	-3%	i	4%
OC[C@@H]1CN(Cc2ccc(F)cc2)C[C@H](n2cnc3c(N4CCN(c5ccccc5)CC4)ncnc32)O1	26%	?	?	i	.
S=C1NCN(Cc2ccco2)CN1CCc1ccccc1	?	i	3%	14µM*	-4%
O=C(Nc1ccccc1Oc1ccccc1)c1ccc(Br)o1	4%	i	1%	i	?
O=c1[nH]c2ccccc2c(O)c1-c1ccccc1	4%	i	5%	i	13%
CCOC(=O)N(C)c1c(CC)nc2c(OCc3ccccc3C)cccn12	11%	i	-12%	i	.
COC(=O)C1=C(CS(=O)(=O)c2ccccc2)NC(=O)NC1c1ccc(OC)c(OC)c1 (stereo not given)	12%	i	0%	i	-9%
O=C(NNC(=S)Nc1cccc(C(F)(F)F)c1)c1cccc(Cl)c1	8.9µM*	i	-7%	i	7%
SMILES	TDP-43 yeast inh	FUS suppressor	aSyn rescue	Abeta yeast res	Mito fusion act
O=C1CC(=C2c3ccccc3-c3ccccc32)C(=O)N1CCN1CCN(c2ccccc2)CC1	-29%	40µM*	-1%	i	.
CCc1cc2c(cc3c(=O)n(CCCC(=O)NCc4cccc(Cl)c4)ncn32)s1	17%	i	.	i	.
CCC(C)(C)C(=O)O[C@H]1C[C@@H](C)C=C2C=C[C@H](C)[C@H](CC[C@@H]3C[C@@H](O)CC(=O)O3)[C@H]21	14µM*	i	16%	i	-10%
CCOc1cccc(-c2cc(C(=O)N3N=C(C)CC3(O)C(F)F)c3ccccc3n2)c1 (stereo not given)	18µM*	i	5%	i	5%
CCOc1ccc(CCNC(=O)c2ccc3c(c2)N(Cc2ccccc2)C(=O)c2ccccc2S3=O)cc1OCC (stereo not given)	18%	25µM*	.	i	.
N#Cc1cc(NCC2CCCO2)c([N+](=O)[O-])cc1C#N (stereo not given)	22%	.	-3%	i	-1%
Cc1nnc(N2CCC(C(=O)NCc3ccc(N(C)C)cc3)CC2)c2nn(-c3ccccc3)c(C)c12	-3%	i	.	i	.
COc1ccc(S(=O)(=O)N2CCC(C(N)=O)(N3CCCCC3)CC2)cc1	7%	i	-1%	i	1%
CCOC(=O)C1CCCN(C(=O)c2nn(-c3ccc(OC)cc3)c(=O)c3c2c2ccccc2n3C)C1 (stereo not given)	2%	i	.	i	.
O=C(COC(=O)CCCN1C(=O)c2ccccc2C1=O)Nc1cc(Cl)cc(Cl)c1	15%	i	14%	i	-2%
CCn1c2ccccc2c2nnc(SCC(N)=O)nc21	-12%	i	-5%	i	4%
Cc1ccc(C)c(NS(=O)(=O)c2ccc(-c3cnc(C4CC4)o3)cc2)c1	32µM*	?	?	.	0%
Cc1ccccc1NC(=O)C(=O)NCC(c1ccc2c(c1)OCO2)N1CCN(c2ccccc2)CC1 (stereo not given)	14%	i	.	i	.
CC(NC(=O)/C=C/c1ccccc1[N+](=O)[O-])C1CC2CCC1C2 (stereo not given)	-4%	i	3%	i	-6%
CCCn1nc(C(=O)NCC2COc3ccccc3O2)c2ccccc2c1=O (stereo not given)	22µM*	i	2%[1.84 µM]	i	26%
Cc1nc2ccc(S(=O)(=O)Nc3cccc(-c4nc5cccnc5s4)c3C)cc2s1	?	i	11%	i	18µM*
COc1ccc(/C=N/NC(=O)c2ccc(NC(C)=O)cc2)cc1COc1ccc(F)cc1F	9%	25µM*	-4%	i	-6%
COc1ccccc1N1CCN(CCN(C(=O)c2ccc(F)cc2)c2ccccn2)CC1	18%	i	14µM*!	i	1%
COc1cc(C)ccc1OCc1cc(C(=O)N2CCCCCCC2)no1	-30%	?	16%	i	3%
CCOc1cccc(CN2CCC(Oc3ccc(C(=O)N4CCCC4)cc3)CC2)c1O	8%	i	6%	i	.
CCCOc1cc(N(CC)CC)ccc1/C=C(/C#N)c1nc2ccc(C)cc2[nH]1	?	.	-30%	i	3%
Cc1ccccc1CNC(=O)Nc1ccc(Cl)cc1	15%	i	-1%	i	1%
